Some test systems named below: T-47D breast; BT-549 breast; MDA-MB-435 melanoma; SW-620 colon; MCF7 breast; HCT-116 colon; HCC-2998 colon; KM12 colon.
What all share (test): NCI-60 one-dose screen, 48 h (100 = growth as untreated, 0 = no growth, -100 = all killed)
Holding throughout (conditions): 10 µM unless noted

The structures appear in SMILES notation. About 83,000 compounds went through this panel and 20% of them were active in at least one assay; those are over-represented in the sample as a whole.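 Plates (96-well) were seeded with cells, treated with compound at one concentration, and incubated for 48 hours before percent growth was determined.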 Unmarked numbers belong to inactive results. The source made the active and inactive calls. Rule for the calls: active = growth percent below 10; inactive = the rest.

As to `COc1cc(/C=C/C(=O)c2cccc(-n3cc(-c4ccc(Cl)cc4)[nH]c3=O)c2)ccc1O`, the growth with T-47D breast is 62.2%; in the experiment with BT-549 breast, 26.3%; with MDA-MB-435 melanoma, 21.4%; with SW-620 colon it was 16%; in the experiment with MCF7 breast it was 9.8% (active); in the experiment with HCT-116 colon it was 21.5%. Also, the growth in the experiment on HCC-2998 colon is 66.8%; in the experiment on KM12 colon, 6.79% (active).

As for `CCOC(=O)c1ccc[nH]1`, the growth was 93.3% with T-47D breast; 77.5% in the experiment on BT-549 breast; 105% in the experiment with MDA-MB-435 melanoma; 113% in the experiment with SW-620 colon; 92.6% in the experiment on MCF7 breast; 94.5% in the experiment on HCT-116 colon. Moreover, the growth was 88.1% in the experiment on HCC-2998 colon and 108% with KM12 colon.

As for `Nc1ccc(Br)cc1C(F)(F)F`, the growth in the experiment with T-47D breast was 96.7%; with BT-549 breast, 107%; in the experiment on MDA-MB-435 melanoma it was 117%; in the experiment on SW-620 colon, 111%; in the experiment with MCF7 breast it was 106%; with HCT-116 colon, 103%. Besides, the growth was 114% with HCC-2998 colon and 112% in the experiment with KM12 colon.

`Nc1ncccc1O`: the growth in the experiment with T-47D breast was 96.2%; in the experiment with BT-549 breast it was 93.7%; with MDA-MB-435 melanoma it was 109%; in the experiment with SW-620 colon, 51%; in the experiment with MCF7 breast it was 68.6%; in the experiment with HCT-116 colon, 37.9%. In addition, the results for the growth with HCC-2998 colon and in the experiment with KM12 colon were 97.4% and 100%, respectively.

For `COC(=O)c1ccc2c(c1)c1c(C)c3cnccc3c(C)c1n2C`, the growth in the experiment on T-47D breast was -21.6% (active); in the experiment with BT-549 breast it was -4.33% (active); in the experiment on MDA-MB-435 melanoma, 6.89% (active); in the experiment with SW-620 colon, -6.12% (active); with MCF7 breast, -37.1% (active); in the experiment on HCT-116 colon it was -59.8% (active). Further, the values for the growth in the experiment on HCC-2998 colon and in the experiment on KM12 colon were 1.42% (active) and 1.9% (active), respectively.

For the compound `Cc1cc2oc(/C=C/c3ccccc3)cc(=O)c2c(C)c1Cl`, the growth was 87% with T-47D breast; 101% in the experiment on BT-549 breast; 95.9% with MDA-MB-435 melanoma; 100% with SW-620 colon; 98% in the experiment on MCF7 breast; 105% with HCT-116 colon. For the same compound, the growth was 106% with HCC-2998 colon and 109% with KM12 colon.

As for `O=C(/C=C/c1ccccc1)c1ccc(-n2cc(CN3CCN(c4cc5c(cc4F)c(=O)c(C(=O)O)cn5C4CC4)CC3)nn2)cc1`, the growth was 92.9% in the experiment on T-47D breast; 76.7% in the experiment with BT-549 breast; 79.5% with MDA-MB-435 melanoma; 83.7% in the experiment with SW-620 colon; 58.2% with MCF7 breast; 6.95% (active) in the experiment on HCT-116 colon. Besides, the growth in the experiment on HCC-2998 colon was 88.3%; with KM12 colon it was 73.7%.

For `Nc1ncnc2c1N=C(c1ccc(Cl)cc1)CC(c1cccc(Nc3ccnc4cc(Cl)ccc34)c1)N2` (stereo not drawn), the growth in the experiment with T-47D breast was 85.9%; in the experiment with BT-549 breast, 78.5%; in the experiment on MDA-MB-435 melanoma, 58%; with SW-620 colon, 72.2%; with MCF7 breast, 19.5%; in the experiment on HCT-116 colon, 14.9%. Besides, the growth is 70.4% in the experiment with HCC-2998 colon and 56.1% in the experiment on KM12 colon.

As to `Cc1c2ccccc2nc2cc3c(cc12)[C@H]1CC[C@]2(C)C(=O)CC[C@H]2[C@@H]1CC3`, the growth in the experiment with T-47D breast was 103%; in the experiment on BT-549 breast it was 96%; in the experiment with MDA-MB-435 melanoma, 95.6%; in the experiment on SW-620 colon, 99.8%; in the experiment on MCF7 breast, 115%; in the experiment with HCT-116 colon, 90.2%. The growth in the experiment on HCC-2998 colon was 109%; with KM12 colon it was 95.4%.

As to `COC(=O)c1c2c(c[n+]([O-])c1C)C(=O)C=C(NCc1ccccc1)C2=O`, the growth with T-47D breast was -47.7% (active); in the experiment with BT-549 breast it was -87.3% (active); in the experiment on MDA-MB-435 melanoma, -86.5% (active); in the experiment with SW-620 colon, -78.9% (active); with MCF7 breast, -57.3% (active); in the experiment with HCT-116 colon, -79.5% (active). In addition, the values for the growth in the experiment with HCC-2998 colon and with KM12 colon were -89.5% (active) and -83.2% (active), respectively.

Turning to `COc1cc2ncnc(Nc3ccc(S(=O)(=O)Nc4nccs4)cc3)c2cc1OCCCN1CCCC1`, the growth was 105% with T-47D breast; 105% in the experiment on BT-549 breast; 99.7% with MDA-MB-435 melanoma; 103% with SW-620 colon; 99.6% with MCF7 breast; 97.3% in the experiment on HCT-116 colon. Moreover, the growth was 112% in the experiment with HCC-2998 colon and 121% with KM12 colon.

On to `COCC(=O)Oc1cc(-c2ccc(C)cc2C)c(OC(=O)COC)c(-c2ccc(C)cc2C)c1`, for which the growth with T-47D breast was 43.7%; with BT-549 breast, 56.6%; in the experiment on MDA-MB-435 melanoma, 59.6%; in the experiment on SW-620 colon, 43.2%; with MCF7 breast it was 41%; with HCT-116 colon it was 17.7%. Also, the growth with HCC-2998 colon is 88%; in the experiment with KM12 colon, 44.8%.

In the case of `Nc1c(Br)cc2c(c1Br)Cc1cc([N+](=O)[O-])ccc1-2`, the growth in the experiment with T-47D breast was 58.3%; in the experiment with BT-549 breast, 110%; with MDA-MB-435 melanoma it was 108%; in the experiment with SW-620 colon, 103%; in the experiment with MCF7 breast, 33.8%; in the experiment with HCT-116 colon, 95.3%. In addition, the growth in the experiment on HCC-2998 colon was 104%; with KM12 colon, 99.1%.

As for `CCOC(=O)C/C(=N\Nc1cc(=O)[nH]c2ccc(OC)cc12)C(=O)OCC`, the growth was 101% in the experiment on T-47D breast; 110% in the experiment with BT-549 breast; 99% with MDA-MB-435 melanoma; 90.3% with SW-620 colon; 87.9% with MCF7 breast; 101% with HCT-116 colon. In addition, the growth is 101% in the experiment on HCC-2998 colon and 99.2% in the experiment on KM12 colon.

With `S=c1ccnc[nH]1`, the growth was 125% in the experiment with T-47D breast; 106% with BT-549 breast; 113% in the experiment on MDA-MB-435 melanoma; 108% with SW-620 colon; 107% in the experiment on MCF7 breast; 96.8% in the experiment with HCT-116 colon. The growth in the experiment on HCC-2998 colon is 104%; in the experiment on KM12 colon, 109%.

As to `COc1ccc2c(c1)CC[C@@H]1[C@@H]2CC[C@]2(C)c3c(cc(C#N)c4c3sc3ccccc34)C[C@@H]12`, the growth was 102% with T-47D breast; 114% in the experiment with BT-549 breast; 105% in the experiment on MDA-MB-435 melanoma; 99.5% in the experiment on SW-620 colon; 106% in the experiment with MCF7 breast; 108% in the experiment on HCT-116 colon. The values for the growth in the experiment on HCC-2998 colon and with KM12 colon were 92.7% and 109%, respectively.

The values are drawn from PubChem BioAssay (NCI).
